Screening data as filed in PubChem BioAssay.
aSyn UTR act – Activators via SNCA 5'UTR binding, MLPCN | alpha-synuclein 5'UTR reporter, activators screen | activity score, % (tested at 7.5 µM), hits read low | actives 7.1% (n = 300,000) | AID 1814; in the data active = activity score below about -60%
Of the large screens only hits and unclear results are named; the others gave an inactive call. These entries were drawn from the full list.

O=C(N/N=C/c1cccnc1)c1cccs1	aSyn UTR act -82
O=C(c1cnn2c1NC(c1ccco1)CC2C(F)(F)F)N1CCN(c2cccc(Cl)c2)CC1 (centres undefined)	aSyn UTR act -71
CCN1CCN(c2cc(C)c3cc(NC(=O)CCC(=O)N4CCN(c5ccccc5OC)CC4)ccc3n2)CC1	aSyn UTR act -62
CC(C)c1cccc(C(C)C)c1NC(=O)CCl	aSyn UTR act -76
Cc1ccc2nc(SCC(=O)Nc3cc(C(F)(F)F)ccc3N3CCOCC3)[nH]c2c1	none
CCC(=O)Nc1ccc(NC(=O)c2ccco2)cc1	aSyn UTR act -136.0
Cc1ccc(-c2cc(C(=O)N3CCN(c4ccccc4O)CC3)c3ccccc3n2)o1	aSyn UTR act -81
CC(CC(=O)Nc1ccc2c(c1)OCO2)c1ccccc1 (centres undefined)	aSyn UTR act -92
Cc1ccc(NC(=O)c2cc(C)no2)cc1	aSyn UTR act -74.9
CCCCC(=O)Nc1ccc2c(c1)nc1n2CCOC1	aSyn UTR act -76.8
O=S(=O)(Nc1cc(Sc2cccc3cccnc23)c(O)c2ccccc12)c1ccccc1	aSyn UTR act -139
O=C(c1ccc(CS(=O)Cc2ccccc2Cl)o1)N1CCN(C2CCCCC2)CC1 (centres undefined)	aSyn UTR act -74
Nc1n[nH]c(N)c1N=Nc1ccc(Cl)cc1Cl	aSyn UTR act -74.4
CN(C)CCN(C(=O)/C=C/c1cccs1)c1nc2c(F)cc(F)cc2s1	none
Cc1cc(NC(=O)CCC2CCCC2)no1	aSyn UTR act -65
Cc1cccn2cc(COc3cccc([N+](=O)[O-])c3)nc12	aSyn UTR act -65.1
N/C(=N\OC(=O)c1cc(Br)ccc1Cl)c1cccnc1	aSyn UTR act -215
Cc1nn(-c2ccccc2)c(Cl)c1/C=N/NC(=O)c1[nH]ncc1Br	aSyn UTR act -66.8
Cc1cc(C(=O)CN2C(=O)NC3(CCCCC3C)C2=O)c(C)n1Cc1cccs1 (centres undefined)	aSyn UTR act -165
COc1ccccc1/C=C/C=C(\C#N)C(=O)NC(C)c1ccccc1 (centres undefined)	aSyn UTR act -74.0
N#Cc1c(NC(=S)NC(=O)c2ccccc2)sc2c1CCC2	aSyn UTR act -126
CCCCNc1nc2cccnc2s1	aSyn UTR act -78
COc1cccc(CNc2cc(C)ccn2)c1O	aSyn UTR act -94
CC(C)CC(=O)Nc1ccc2nn(-c3ccccc3)nc2c1	aSyn UTR act -178
Cc1ccc(NC(=O)Nc2ccc3c(c2)OCO3)cc1F	aSyn UTR act -109
N=C1C(c2nc(-c3ccc(Cl)cc3)cs2)=C(O)CN1NC(=O)c1ccc(O)cc1	aSyn UTR act -73
CC(=Nc1ccc(O)cc1)c1sc2ccccc2c1O	aSyn UTR act -186.7
FC(F)Sc1ccc(N=C2NN=C(c3ccc4c(c3)OCCO4)CS2)cc1	aSyn UTR act -127.2
CCc1ccc2oc(-c3cc(N=Cc4cccc(OC)c4O)ccc3O)nc2c1	aSyn UTR act -146.0
COc1ccccc1/C=C/C(=O)c1ccc(Cl)cc1	aSyn UTR act -61.7
CCN(CC)C(=O)c1cc(-c2ccc3c(c2)OCO3)on1	aSyn UTR act -132
CCOc1cccc(C(=O)NC2=NCCS2)c1	aSyn UTR act -103.8
N/C(=N\OC(=O)COc1ccc(Cl)cc1Cl)c1cccnc1	aSyn UTR act -146
O=C(CC(Nc1ccc(F)cc1)C(=O)OCC(=O)c1cccs1)c1ccccc1 (centres undefined)	aSyn UTR act -113
CN(C)/C=C/C(=O)c1cnc(-c2ccccc2Cl)s1	aSyn UTR act -127
CCn1cc(Br)c(-c2nc3ccccc3c(=O)n2N)n1	aSyn UTR act -100
O=C(NNC(=O)c1cccnc1SCc1cccc([N+](=O)[O-])c1)c1ccccn1	none
CC(=O)Nc1ccc(NC(=O)C(C)OC(=O)/C(C#N)=C/c2ccc(N(C)C)cc2)cc1 (centres undefined)	aSyn UTR act -85
c1ccc(-c2nnc(-c3ccncc3)o2)cc1	aSyn UTR act -89
COc1cccc(/C=N/Nc2nccnc2Cl)c1O	none
Cc1nc2ccc(NC(=O)c3ccco3)cc2s1	aSyn UTR act -90
Cc1cc(C(=O)CSc2nc3ccccc3o2)c(C)n1C1CC1	aSyn UTR act -164.5
CCn1cnc2sc(C(=O)Oc3ccc(Br)cc3)c(C)c2c1=O	aSyn UTR act -77.0
O=C(CCc1nc2ccccc2c(=O)[nH]1)Nc1nc(-c2cccs2)cs1	aSyn UTR act -88.8
CCOC(=O)c1c(C)[nH]c(N=Nc2cccc(C)c2)c1C	aSyn UTR act -211
COc1cc(NC(=O)c2cc(-c3ccccc3Cl)on2)cc(OC)c1OC	aSyn UTR act -76
O=C(c1cccs1)c1no[n+]([O-])c1C(=O)c1cccs1	none
COc1ccc(-c2nc(SC)n(C(=O)c3ccco3)n2)cc1	aSyn UTR act -130
COc1cc(/C=N/NC(=O)CN2CCCCC2)ccc1OCc1ccccc1	aSyn UTR act -136.6
N/C(=N\N=C\c1ccc(O)cc1)c1nonc1N	aSyn UTR act -182
CC(C)=CCC/C(C)=C/CC(C)(C)CNCCN1CCNCC1	aSyn UTR act -64
CN(C)c1ccc(/C=C(\C#N)c2ccccn2)cc1	none
COCCN=C1Sc2nc3cc(C)c(C)cc3cc2CN1Cc1cccs1	aSyn UTR act -78
CCOC(=O)c1c(C)[nH]c(C(=O)CSc2nccc(C)n2)c1C	aSyn UTR act -129
CC(/C=N/NC(=O)c1ccccc1C)=C\c1ccccc1	aSyn UTR act -136.3
O=C(Cn1ncc(N2CCOCC2)c(Br)c1=O)c1ccc(Cl)cc1	aSyn UTR act -111
CN(C)c1ccc(/C=C/c2nc3ccccc3c(=O)[nH]2)cc1	none
CCN(CC)CCOC(=O)c1c(C)oc2ccc(OC)cc12	aSyn UTR act -112
COc1cc2c(cc1NC(=O)CSc1ccccn1)oc1ccccc12	aSyn UTR act -280.7
O=C(Cn1cnc2ccccc2c1=O)Nc1ccc2c(c1)OCCO2	aSyn UTR act -110.1
CCC(=O)Nc1cccc(NC(=S)NC(=O)c2cc3ccccc3o2)c1	aSyn UTR act -133
Cc1c(C(=O)Nc2cccnc2)oc2ccc(Br)cc12	aSyn UTR act -246
c1ccc2nc(-c3nc4ccccc4[nH]3)ccc2c1	none
Cc1ccc2c(COC(=O)C34CC5CC(CC(C5)C3)C4)cc(=O)oc2c1	aSyn UTR act -152
O=C(N/N=C/c1ccccn1)c1ccc(N/N=C/c2ccccn2)cc1	aSyn UTR act -132
Nc1ccc2nc(CCc3ccccc3)[nH]c2c1	aSyn UTR act -68
NCCOc1ccc(C23CC4CC(CC(C4)C2)C3)cc1	none
CN(C)c1ccc(/C=N/NC(=S)NCc2ccco2)cc1	aSyn UTR act -127
CCC(C)c1ccc2oc(-c3ccc(NC(=O)Cn4cnc5c(=O)n(C)c(=O)n(C)c54)cc3)nc2c1 (centres undefined)	aSyn UTR act -114
COc1ccccc1/C=C/C(=O)NC(=S)NC(C)C	aSyn UTR act -93.2
S=c1[nH]nc(Cn2c(-c3ccccn3)nc3ccccc32)n1-c1ccc2c(c1)OCCO2	aSyn UTR act -75
O=C(NC1CCCC1)C(c1ccncc1)N(Cc1ccco1)C(=O)c1ccc(-c2ccccc2)[nH]1 (centres undefined)	aSyn UTR act -68
CC(=O)c1csc(COc2ccccc2)n1	aSyn UTR act -109
CCC(N=c1cc(-c2ccc(OC)cc2)oc2ccc(C)cc12)C(=O)O (centres undefined)	aSyn UTR act -119.9
COc1cccc(OCC(=O)O/N=C(\N)c2ccncc2)c1	aSyn UTR act -90.0
O=c1sc(N2CCN(c3ccccc3F)CC2)nc2ccsc12	aSyn UTR act -192.0
CC(=O)O[C@H]1C(=O)[C@@]2(C)C([C@H](OC(=O)c3ccccc3)[C@]3(O)C[C@H](OC(=O)[C@H](O)[C@@H](NC(=O)c4ccccc4)c4ccccc4)C(C)=C1C3(C)C)[C@]1(OC(C)=O)CO[C@@H]1C[C@H]2O (some centres undefined)	none
Cc1nc2cc(NCc3nc4ccccc4n3Cc3ccccc3)ccc2n1C	aSyn UTR act -96
